40 compounds from PubChem BioAssay (NCATS) can be followed below.

Molecules are shown by their SMILES. Values without a mark were called inactive. Active and inactive are the calls of the source. Calls follow the shape of the dose curve; as a rule, active = well fitted curve in the direction sought with a large enough effect; inconclusive = small, poorly fitted or top-dose-only effect, or another doubt; inactive = no such curve, though single readings can be large or run the other way.

Chain of Alpha-galactosidase (Coffea arabica) (Q42656 whole entry, looked up): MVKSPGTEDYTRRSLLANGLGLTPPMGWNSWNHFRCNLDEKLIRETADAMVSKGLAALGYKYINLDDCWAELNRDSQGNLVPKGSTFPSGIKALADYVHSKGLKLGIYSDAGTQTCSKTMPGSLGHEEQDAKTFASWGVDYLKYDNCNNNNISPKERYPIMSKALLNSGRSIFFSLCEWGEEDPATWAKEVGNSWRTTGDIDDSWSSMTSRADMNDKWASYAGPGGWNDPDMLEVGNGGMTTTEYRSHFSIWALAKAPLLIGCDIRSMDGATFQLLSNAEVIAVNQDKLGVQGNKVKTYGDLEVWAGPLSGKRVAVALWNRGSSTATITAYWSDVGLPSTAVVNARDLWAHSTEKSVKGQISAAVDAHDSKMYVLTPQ

In this experiment the target is Alpha-galactosidase (Coffea arabica) (UniProt Q42656). The experiment can be described thus: Counterscreen for Glucocerebrosidase Inhibitors: qHTS Assay for Coffee Bean alpha-Galactosidase at pH 4.5 (AID 957).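 Also: plate controls were enzyme alone for no effect and no enzyme for full effect.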 The following applies: purified coffee bean alpha-galactosidase, fluorogenic substrate; series mostly up to 76.9 µM; activity change, negative = inhibition: at the top concentration. The text has this:
NIH Chemical Genomics Center [NCGC]
NIH Molecular Libraries Screening Centers Network [MLSCN]
PI Name: Zheng, Wei [NIH]
Alpha-galactosidase is a homodimeric glycoprotein that hydrolyzes the terminal alpha-galactosyl moieties from glycolipids and glycoproteins. Deficiency of this enzyme results in Fabry Disease with progressive accumulation of globotriaosylceramide and other glycosphingolipids in vascular endothelial cells that causes renal failure, myocardial infarction and stroke, and premature death in patients. It has reported that the improper folding and trafficking of alpha-galactosidase resulted from the genetic mutations may account for a significant numbers of Fabry patients. […] We optimized this coffee bean alpha-galactosidase assay in 1536-well plate format as a counter-screen assay for identifying the selective small molecule inhibitors of other lysosomal enzymes.
NCGC Assay Protocol Summary:
This is a fluorogenic enzyme assay with 4-Methylumbelliferyl alpha-D-galactopyranoside as the substrate and green coffee bean […] (from Sigma-Aldrich) as the enzyme preparation. Upon the hydrolysis of this fluorogenic substrate, the resulting product, […]. 4-Methyllumbelliferone, can be excited at 365 nm and emits at 440 nm which can be detected by a standard fluorescence plate reader. Data were normalized to the controls for basal activity (without enzyme) and 100% activity (with enzyme). In the AC50 values were determined from concentration-response data modeled with the standard Hill equation.
Assay buffer: 50 mM citric acid, 0.005% Tween-20, pH 4.5. (pH 5.9 is an optimal condition for this enzyme assay. This assay in pH 4.5 is used for comparison the inhibitor activities with the human alpha-galactosidase assay)
1536-well assay protocol for the coffee bean alpha-galactosidase:
(1) Add 2 ul/well of enzyme (2 nM final)
(2) Add 23 nL compounds in DMSO solution. The final titration was 0.7 nM to 77 uM.
(3) Add 1 ul of substrate (80 uM final)
(4) Incubate at room temperature for 20 min.
(5) Add 2 ul stop solution (1M NaOH and 1M Glycine mixture, pH 10)
(6) Detect the assay plate in a ViewLux plate reader (PerkinElmer) with Ex=365 nm and Em=440nm.
Keywords: Alpha-galactosidase, Fabry Disease, pharmacological chaperone, chaperone therapy, high throughput screening, alpha-galactosidase inhibitor, MLSMR, MLSCN, NIH Roadmap, qHTS and NCGC
As to `CN[C@H]1CC[C@@H](c2ccc(Cl)c(Cl)c2)c2ccccc21`, the “activity change, negative = inhibition” value was -1.65%.

For the compound `Cc1ccccc1N1C(=O)c2cc(S(N)(=O)=O)c(Cl)cc2NC1C` (stereo not given), the “activity change, negative = inhibition” value was 1.98%.

For the compound `O=C1CCc2cc(OCCCCc3nnnn3C3CCCCC3)ccc2N1`, the “activity change, negative = inhibition” value was 3.29%.

Consider `O=NN(CCCl)C(=O)NCCCl`, for which the “activity change, negative = inhibition” value is 1.71%.

`CN(C)CC/C=C1\c2ccccc2COc2ccccc21`: the “activity change, negative = inhibition” value is -3.23%.

As for `Fc1ccc(C(OCCN2CCN(CCCc3ccccc3)CC2)c2ccc(F)cc2)cc1`, the “activity change, negative = inhibition” value was -4.47%.

For the compound `Nc1nnc(-c2cccc(Cl)c2Cl)c(N)n1`, the “activity change, negative = inhibition” value was 3.28%.

On to `COC(=O)Nc1nc2ccc(C(=O)c3cccs3)cc2[nH]1`, for which the “activity change, negative = inhibition” value was -3.94%.

As for `CCOC(=O)c1ncn2c1CN(C)C(=O)c1cc(F)ccc1-2`, the “activity change, negative = inhibition” value is -0.426%.

As to `NC(=O)NO`, the “activity change, negative = inhibition” value is 3.22%.

`CCN(CC)C(=S)SSC(=S)N(CC)CC`: the “activity change, negative = inhibition” value is -4.34%.

On to `CN(C)CCC=C1c2ccccc2C=Cc2ccccc21`, for which the “activity change, negative = inhibition” value is -7.71%.

`O=c1c(O)c(-c2ccc(O)c(O)c2)oc2cc(O)cc(O)c12`: the “activity change, negative = inhibition” value is 0.726%.

As to `CC1=NS(=O)(=O)c2cc(Cl)ccc2N1`, the “activity change, negative = inhibition” value was 0.0065%.

For `N=c1nc(N2CCCCC2)cc(N)n1O`, the “activity change, negative = inhibition” value was 3.33%.

As for `Cc1oncc1C(=O)Nc1ccc(C(F)(F)F)cc1`, the “activity change, negative = inhibition” value was 3.58%.

Regarding `CCCN1CCC[C@@H]2Cc3nc(N)ncc3C[C@H]21`, the “activity change, negative = inhibition” value is -0.496%.

As to `CNCCCC1c2ccccc2C=Cc2ccccc21`, the “activity change, negative = inhibition” value was -0.859%.

Regarding `CCC1(c2ccccc2)C(=O)NCNC1=O`, the “activity change, negative = inhibition” value was -1.05%.

In the case of `CN(C)C(=O)C(CCN1CCC(O)(c2ccc(Cl)cc2)CC1)(c1ccccc1)c1ccccc1`, the “activity change, negative = inhibition” value was -5.5%.

As to `CC1=C(/C=C/C(C)=C/C=C/C(C)=C/C(=O)Nc2ccc(O)cc2)C(C)(C)CCC1`, the “activity change, negative = inhibition” value is -4.49%.

In the case of `CCCC(C)(COC(N)=O)COC(=O)NC(C)C` (stereo not given), the “activity change, negative = inhibition” value was 1.56%.

Turning to `COc1ccccc1N1CCNCC1`, the “activity change, negative = inhibition” value was -1.54%.

For `CN(C)c1nc(N(C)C)nc(N(C)C)n1`, the “activity change, negative = inhibition” value is -0.867%.

`O=C(c1ccc(OCCN2CCCCC2)cc1)c1c(-c2ccc(O)cc2)sc2cc(O)ccc12`: the “activity change, negative = inhibition” value is -5.79%.

Regarding `Nc1nc2c(ncn2COCCO)c(=O)[nH]1`, the “activity change, negative = inhibition” value was 1.55%.

As for `CN(C)CCC=C1c2ccccc2CCc2ccccc21`, the “activity change, negative = inhibition” value is -4.09%.

Consider `CN1CCN(C2=Nc3ccccc3Oc3ccc(Cl)cc32)CC1`, for which the “activity change, negative = inhibition” value was 0.313%.

For `CN(C)CCCN1c2ccccc2Sc2ccc(Cl)cc21`, the “activity change, negative = inhibition” value was -6.46%.

Regarding `C[C@](N)(Cc1ccc(O)c(O)c1)C(=O)O`, the “activity change, negative = inhibition” value was -3.19%.

As for `c1ccc(C2CC2)c(OCC2=NCCN2)c1`, the “activity change, negative = inhibition” value is -1.29%.

Consider `OCCN1CCN(CCCN2c3ccccc3Sc3ccc(C(F)(F)F)cc32)CC1`, for which the “activity change, negative = inhibition” value is -5.43%.

Regarding `NN=C(N)N`, the compound was classed as inactive.

As for `CC(C)OC(=O)C(C)(C)Oc1ccc(C(=O)c2ccc(Cl)cc2)cc1`, the “activity change, negative = inhibition” value is -5.71%.

Consider `CN1CCN(CCCN2c3ccccc3Sc3ccc(Cl)cc32)CC1`, for which the “activity change, negative = inhibition” value was -0.79%.

On to `Clc1ccc(C(c2ccccc2Cl)C(Cl)Cl)cc1` (stereo not given), for which the “activity change, negative = inhibition” value is -2.22%.

As to `CC1(C)NC(=O)N(c2ccc([N+](=O)[O-])c(C(F)(F)F)c2)C1=O`, the “activity change, negative = inhibition” value was -4.57%.

`CC(C)[N+](C)(CCOC(=O)C1c2ccccc2Oc2ccccc21)C(C)C`: the “activity change, negative = inhibition” value was -0.902%.

For the compound `Nc1nc2c(ncn2COC(CO)CO)c(=O)[nH]1`, the “activity change, negative = inhibition” value was -0.0541%.

Take `Cn1cnc([N+](=O)[O-])c1Sc1ncnc2nc[nH]c12`: the “activity change, negative = inhibition” value is -1.13%.
